Several values for one entry are separate records, joined by “and”; a condition that tells them apart may be missing. Equal entries are not always repeated. Compounds without any hit were thinned out: in the full panel of roughly 83,000, 20% have a hit.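 48-hour exposure, single concentration, 96-well plates; percent growth endpoint where 0 means no net growth. Active: below 10.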 Activity calls are given as the source filed them.

The subject of the assay is HL-60(TB) leukemia. The assay can be described thus: NCI-60 one-dose screen, 48 h (100 = growth as untreated, 0 = no growth, -100 = all killed). Particulars: 10 µM unless noted. The protocol:
Growth inhibition of the HL-60(TB) human tumor cell line is measured as a screen for anti-cancer activity. Cells are grown in 96 well plates and exposed to the test compound for 48 hours. Compounds are tested at a single concentration, which is 10^-5 M for most compounds. The reported endpoint is percent growth (GI% or GIPRCNT), where numbers from 0 - 100% represent growth inhibition, and numbers from -100% - 0 represent cell death. For example, a value of 40 represents 60% growth inhibition. A value of 0 means no net growth occurred over the course of the experiment. A value of -40 indicates 40% of cells at the beginning of the experiment died by the end of the experiment. A value of -100 means all cells are dead at the end of the experiment.
NCI-60 Human Tumor Cell Lines Screen was performed using the standard one-dose NCI protocol, which is described in more detail at https://dtp.cancer.gov/discovery_development/nci-60/default.htm.
Compounds with GIPRCNT values below 10 were considered active. Activity score was based on GIPRCNT using the following formula: […]
Score is 0 for GIPRCNT values of 100 or above, 50 for GIPRCNT values of 0, and 100 for GIPRCNT values of -100.
Take `CCc1ccc(NC(=O)N[C@@H](Cc2cc(F)cc(F)c2)C(=O)N[C@@H]2C(=O)N3CCC[C@H]3C(=O)N3CCO[C@H](C)[C@H]3C(=O)N[C@@H](CO)C(=O)N3C[C@H](C)C[C@H]3C(=O)O[C@H]2C)c(F)c1`: the growth was 15.4% (inactive).

In the case of `CCOC(=O)c1sc(N)c(C(=O)OCC)c1C`, the growth is 38.5% (inactive).

As to `COC(=O)C[Se]C(=O)Cc1c(C)n(C(=O)c2ccc(Cl)cc2)c2ccc(OC)cc12`, the growth is -20.9% (active).

In the case of `CCC(CC)N1C(=O)/C(=c2\sc3n(c2=O)C2C(NN=3)N(CC)C(=O)N2CC)c2ccccc21` (stereo not given), the growth was -17.8% (active).

For the compound `C=C(C)[C@@H]1CC[C@]2(COC)CC[C@]3(C)[C@H](CC[C@@H]4[C@@]5(C)CCCNC(C)(C)[C@@H]5CC[C@]43C)[C@@H]12`, the growth was -69.2% (active).

`O=C1CCC(N2C(=O)c3ccc(NS(=O)(=O)c4ccccc4OC(F)(F)F)cc3C2=O)C(=O)N1` (stereo not given): the growth was -20.1% (active).

As to `COc1ccc(/C=N/Nc2ccnc3cc(Cl)ccc23)cc1Cl`, the growth is -37.5% (active).

Regarding `Cc1ccc(-n2cc(/C=N/NC(=O)c3ccncc3)c(-c3ccc(S(C)(=O)=O)cc3)n2)cc1`, the growth is 76.4% (inactive).

On to `CCOC(=O)C1=C(C)NC(C)=C(C(=O)OC(C)C)C1c1cccc(C#N)c1` (stereo not given), for which the growth was 93.1% (inactive).

For `CCN1CCN(c2ccc(NC(=O)Nc3ccc4c(ccn4-c4ccnc(C(=O)NC)c4)c3)cc2C(F)(F)F)CC1`, the growth was 96.6% (inactive).

For `Cc1nc(-c2ccccc2O)ccc1C(=O)N=Nc1c(O)[nH]c2ccc(Br)cc12`, the growth is 114% (inactive).

As for `C#CCN(C)CCCOc1ccc(NC(=O)CCCCCCC(=O)NO)cc1Cl`, the growth was 12.1% (inactive).

Turning to `CC1=C[C@H]2O[C@@H]3C[C@@H](O)[C@](C)([C@@]2(C)CC1)[C@@]31CO1`, the growth is -20.9% (active).

For the compound `C#CCC#CCN1CCC[C@H]1C(=O)NCC(=O)OC`, the growth was 105% (inactive).

As for `Nc1nc(N)c2c(n1)NC(c1ccc(F)cc1)CC(c1ccc(Nc3nc(NCCO)nc(Nc4ccc(Cl)cc4)n3)cc1)=N2` (stereo not given), the growth was -11.4% (active).

Take `Cc1ccc(NC(=O)c2cc(/C=C/C(=O)NO)cc(C(F)(F)F)c2)cc1Nc1nccc(-c2cccnc2)n1`: the growth is 0.414% (active).

For the compound `Clc1cccc(/C=N/Nc2nc(N/N=C/c3cccc(Cl)c3)nc(N3CCCCC3)n2)c1`, the growth is 97% (inactive).

Consider `FC(F)(F)c1cc(Nc2cccc(Oc3ccc(NC4=NCCN4)nc3)c2)ccc1Cl`, for which the growth was -52.5% (active).

Consider `O=C(Nc1cccc(Cl)c1)Nc1nc2ccc([N+](=O)[O-])cc2s1`, for which the growth is -40% (active).

Regarding `C/C=C/CC(C)C(O)[C@H](NC(=O)[C@@H]1CCCN1C(=O)C(C)(C)NC(=O)CCCCCCCCC)C(=O)NC(C)(C)C(=O)N[C@@H](CCC(N)=O)C(=O)N[C@H](CCC(N)=O)C(=O)NC(C)(C)C(=O)NC(C)(C)C(=O)N[C@@H](CCC(N)=O)C(=O)N[C@H](CC(C)C)C(=O)N[C@H](CO)CC(C)C` (stereo not given in full), the growth is -52.1% (active) and -47.2% (active).

`CNC(=O)c1c(NC(=O)c2ccc(F)cc2F)sc2c1CCC(=O)C2`: the growth is -12.6% (active).

As for `COc1cc(OC)c(S(N)(=O)=O)cc1C(=O)/C=C/c1ccc(Cl)cc1`, the growth was -9% (active).

In the case of `COc1ccccc1NC1=C(Cl)C(=O)c2nc(C)ccc2C1=O`, the growth was -48% (active).

With `CCOC(=O)C(=O)CC(=O)N1C(=S)NC(=O)C1CC(C)C` (stereo not given), the growth was 111% (inactive).

On to `C=C(C=O)[C@@H]1CC[C@]2(C)[C@H](C(=O)C=C3[C@H]4C[C@](C)(C(=O)OC)CC[C@]4(C)CC[C@]32C)[C@@]1(C)CCC#N`, for which the growth is -27.3% (active).

For the compound `N#Cc1nc(-c2ccccc2)oc1N1CC[C@@H](CO)C1`, the growth is 90.6% (inactive).

For `Cc1ccccc1Nc1nc(SC(C)C)nc(-c2ccccc2)c1C#N`, the growth is 94.1% (inactive).

Regarding `CCCCCC[n+]1ccc(SCC(=O)n2ccc3ccccc32)c2ccccc21`, the growth was 74.8% (inactive).

On to `COC(=O)C1CN(S(=O)(=O)/N=C2\NC(=O)NC2=C(Cl)Cl)C1`, for which the growth was 101% (inactive).

Consider `NC(N)=Nc1ccc(Oc2cccc(NC(N)=Nc3ccc(I)cc3F)c2)cc1`, for which the growth was 67.4% (inactive).

For `O=C(NNc1nc2cc(F)c(F)cc2n2cccc12)c1ncccn1`, the growth is 2.19% (active).

As to `Cc1ccc(-c2nnc3sc(C4=Cc5ccccc5OC=C4)nn23)cc1`, the growth is 85% (inactive).

For the compound `O=S(=O)(Nc1ccc2c(c1)OC(F)(F)O2)c1ccc(-c2cnc(C3CC3)o2)cc1`, the growth is 3.85% (active).

Turning to `COc1ccc(OC)c(-c2nc(SCC(=O)c3ccc(Br)cc3)nc(Nc3ccc(S(N)(=O)=O)cc3)c2C#N)c1`, the growth was 25.9% (inactive).

Regarding `O=S(=O)(NCCCNc1nccc(-c2[nH]c(-c3ccccc3)nc2-c2ccc(F)c(O)c2)n1)c1cccc(F)c1`, the growth was 95.7% (inactive).

As to `CN(C)c1ccc(-c2cc(-c3c[nH]c4ccccc34)nc(N)c2C#N)cc1`, the growth was 20.6% (inactive).

With `COC[C@]12CC[C@@H](C)[C@H](C)[C@H]1C1=CC[C@@H]3[C@@]4(C)CCCNC(C)(C)[C@@H]4CC[C@@]3(C)[C@]1(C)CC2`, the growth is -47.1% (active).

Turning to `CCCC(=O)NC(c1cccc(N(C)C)c1)c1cc(C)c2cccnc2c1O` (stereo not given), the growth was 0.32% (active).

In the case of `CNC(=O)c1cc(N2CCc3cc(NC(=O)Nc4ccc(Cl)c(C(F)(F)F)c4)ccc32)ccn1`, the growth is 50.3% (inactive).

Regarding `O=C(CSc1nnc(-c2ccc(Cl)cc2)n1-c1ccccc1)Nc1cccc(Cl)c1`, the growth was 89.8% (inactive).

These data come from PubChem BioAssay (NCI).
